Sfp PPTase inh – blocks B. subtilis Sfp PPTase activity. Biochemical Sfp PPTase activity, qHTS. Potency, µM, for inactives: largest response in the series, negative = inhibition, most hits filed as inhibitors. 310,000 compounds, 3.5% hits;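 further: the enzyme is Sfp with the accession as filed and its product quenches rhodamine fluorescence; 0% = enzyme reaction without inhibitor and -100% = no enzyme wells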
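Step 1, compound plus 15 nM Sfp-PPTase, 15 min, room temperature. Step 2, add rhodamine-CoA (5 uM) and BHQ-2-YbbR (12.5 uM). Step 3, read 525/598 nm fluorescence at 0 and 30 min.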
RORgamma inh – inhibitors of mouse ROR gamma transcriptional activity; Potency, µM (doses to about 53.6 µM), inactives show top-dose activity change, negative = inhibition, usual class: inhibitors; 310,000 compounds, 5.4% hits; AID 2551; Drosophila S2 Gal4-RORgamma UAS-luciferase reporter, 20 h; further: on the % scale 0 is the no-effect control and ±100 the full control effect; nearly all actives have a fitted effect of over 60% in size
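Schneider cells (Drosophila), stable Gal4 DBD–ROR gamma + UAS-luc; 1 hr cmpd preincubation; Cu2+ induction 700 uM final; 20 hr ambient; luminescence.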
PINK1 expr mod – changes PINK1 expression; PINK1 immunofluorescence, high-content cytometry, 24 h; Potency, µM (titrated, usually from 76.6 µM), for inactives: at the top dose activation (PINK1 increase), usual class: activators; 410,000 compounds, 0.2% hits; AID 624263; active means well fitted activation curve with a large enough effect; inconclusive means small, poorly fitted or top-dose-only effect; cell line not stated here; further: % of control where 0% means no effect; nearly all actives have a fitted effect of over 65% in size
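Compound titrations (5 concentrations, 24 h) on a stable cell line; DMSO and CCCP controls. Endpoint: fixed-cell PINK1 immunofluorescence with mitochondrial, cell and nuclear markers, scanned by microplate cytometer.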
Epigenetic reg – derepresses silenced GFP reporter in murine cells. murine LDR cells, GFP reporter derepression, 30 h. Potency, µM (series often up to 53.9 µM), inactives show at the highest dose GFP activation, actives largely listed as activators. AID 1865. 280,000 compounds, 0.2% hits; further: % of control where 0% means no effect; nearly all actives have a fitted effect of over 60% in size
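In this reporter-derepression format, murine cells bearing a silenced integrated CMV-GFP locus incubate with test compound (30 h, 37 C), then are washed and imaged; fluorescent objects of 20–120 um count as induced cells.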
ClpP mod – qHTS Assay for Activators of ClpP; ATP-dependent Clp protease proteolytic subunit (Bacillus subtilis (strain 168)), P80244; purified B. subtilis ClpP, FRET peptide cleavage, 20 min; Potency, µM (highest dose often 57.5 µM), for the others: at the top dose activity change, negative = active; 340,000 compounds, 1.9% hits; AID 651965, 2013; active means well fitted falling curve with a large enough effect; inconclusive means small, poorly fitted or top-dose-only effect; inactive means no such curve, though single readings can be large or run the other way; further: the source files actives as falling curves though it sought activators and does not explain the sign; nearly all actives have a fitted effect of over 65% in size
Target sequence (P80244 whole entry, looked up): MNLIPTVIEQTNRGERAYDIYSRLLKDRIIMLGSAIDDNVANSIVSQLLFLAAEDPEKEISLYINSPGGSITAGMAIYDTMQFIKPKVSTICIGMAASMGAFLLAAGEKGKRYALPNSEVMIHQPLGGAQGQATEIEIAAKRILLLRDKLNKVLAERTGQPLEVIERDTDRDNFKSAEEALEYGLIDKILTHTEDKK
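FRET quenching reversal measured ClpP activation: 10 microg/mL B. subtilis ClpP at pH 8 with the FRET-FV decapeptide, read at 430 nm after 320 nm excitation. The 20-min minus 0-min signal was scaled between DMSO/no-enzyme wells and ADEP (5.8 microM final).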
VP16 counter – counter-screen for ROR gamma inhibitors: Gal4-VP16 reporter. Drosophila S2 Gal4-VP16 UAS-luciferase, luminescence, 20 h. Potency, µM (titrated, usually from 53.6 µM), for the others: at the top dose activity, negative = inhibition, hits mostly inhibitors. 310,000 compounds, 3.5% hits. AID 2546;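 further: Gal4-VP16 expression switched on by copper sulfate through the metallothionein promoter; on the % scale 0 is the no-effect control and ±100 the full control effect; nearly all actives have a fitted effect of over 50% in size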
* = called active by the depositor; u = inconclusive; x = no result given; [ ] = remark or other dose. Rows were chosen to be rich in hits. Some 8.1% of all compounds tested hit in one or more screens of this group. Unless noted, the call rests on the fitted dose curve; in most records, active means well fitted curve in the direction sought with a large enough effect; inconclusive means small, poorly fitted or top-dose-only effect, or another doubt; inactive means no such curve, though single readings can be large; an effect the other way counts as inactive or inconclusive. Potency means the concentration at half of the fitted maximal effect.

SMILES | Sfp PPTase inh | RORgamma inh | PINK1 expr mod | Epigenetic reg | ClpP mod | VP16 counter
O=C(N/N=C/c1ccccn1)c1ccc(Cl)c(Cl)c1 | u | u | x | x | x | 0.63µM*
N#C/C(=C/c1ccc(CNC(=O)C(=O)Nc2cc(Cl)cc(Cl)c2)o1)C(=O)NCc1cccnc1 | u | 12%[10 µM] | 5% | 1% | -11% | 6%
Cc1cc(C)cc(OC(C)C(=O)Nc2c(C(=O)c3ccccc3)oc3ccccc23)c1 (stereo not drawn) | x | x | 1% | 0% | u | x
CCOc1cc(C#N)c(NC(=O)c2ccc(OC)c(S(=O)(=O)N3CCN(c4ccccc4)CC3)c2)cc1OCC | x | x | 2% | -1% | -7% | x
C#CCn1c(=NC(=O)c2ccc(Cl)s2)sc2cccc(OC)c21 | u | 2.2µM* | 8% | 2% | 4% | -17%
CC(=O)c1ccc(/C=C/c2nc3ccccc3n2C)o1 | 50µM* | 10µM* | 1% | 4% | x | u
COc1cc(/C=C2/SC(=S)N(Cc3ccccc3)C2=O)cc(Cl)c1O | -3% | u | 8% | x | -2% | u
CC1CCN(C(c2ccc(F)cc2)c2sc3nc(-c4ccco4)nn3c2O)CC1 (stereo not drawn) | x | x | 3% | 2% | 0% | x
CCc1ccccc1N1CC(c2nc3ccccc3n2CCOc2ccc(Cl)c(C)c2)CC1=O (stereo not drawn) | x | x | u | 3% | u | x
Cc1noc(C)c1C(=O)Nc1nc(C23CC4CC(CC(C4)C2)C3)cs1 | 4% | u | u | 1% | -6% | 22µM*
COCC(=O)Nc1ccc(Br)cc1C | 18% | 9% | 3% | 0% | x | 8%
C/C(=N\Nc1nncc2ccccc12)c1ccc(OCC(=O)N(C)C)cc1 | 50µM* | 25% | 2% | x | x | -14%
CCOc1ccc(NS(=O)(=O)c2ccc(OCC)c3ncccc23)cc1 | -3% | u | 20%[38.3 µM] | 0% | -1% | u
CCOC(=O)C1=C(C)N(c2ccccc2)C(=O)/C1=C\c1ccco1 | 56µM* | u | 7% | 17% | -2% | u
O=[N+]([O-])c1c(NCCCO)cc(Sc2ccc(Cl)cc2)c2nonc12 | -20% | 5µM* | -1% | u | -2% | 5µM*
Cc1cc(C)c2c(=N)c3ccccc3n(CCCCCCCCn3c4ccccc4c(=N)c4c(C)cc(C)nc43)c2n1 | x | x | -2% | x | 32µM* | x
CCc1ccc(/C=C2\SC(=S)N(CCCC(=O)Nc3nccs3)C2=O)cc1 | -1% | 0.56µM* | u | -1% | 1% | -12%
CCCCCOc1ccc(Br)cc1/C(C)=N/NC1=NCCN1 | u | 2.5µM* | 1% | 3% | 1% | u
COCC(=O)Nc1cc(C(=O)N2CCC(c3ccccc3)CC2)cc2nc(-c3ccccc3)n(C)c12 | x | x | 5% | x | x | x
CCc1n[nH]c(=S)n1/N=C/c1c(O)ccc2ccccc12 | -14% | u | 0% | x | -2% | 20µM*
O=C(CCN1C(=O)/C(=C/c2ccccc2)SC1=S)NC1CCS(=O)(=O)C1 (stereo not drawn) | 7% | 4% | 3% | x | 0% | u
CN(C)c1ccc(/C=N/NC(=O)c2ccc(Cl)cc2)cc1 | 4% | 8.9µM* | 12%[38.3 µM] | 3% | -9% | -10%
O=C(c1ccco1)N1CCn2c1nc1ccccc12 | 26% | u | 2% | 2% | -1% | 3%
CC(=O)c1ccc(N2CCN(c3ncnc4onc(C)c34)CC2)cc1 | x | x | -2% | -1% | -2% | x

Screening results deposited in PubChem by National Center for Advancing Translational Sciences (NCATS).
